According to PubChem BioAssay (Tox21):
Values joined by “and” are separate entries in the source; they are usually repeats but may differ in a detail not shown here. Equal entries are not always repeated. Results filed as inconclusive are left out. Where a structure was tested more than once in an assay, its records may differ in their call. Active and inactive are the calls of the source. The call rests on the fitted dose curve; in most records, active means well fitted curve in the direction sought with a large enough effect in the repeat runs; inconclusive means weak or mixed curves; inactive means no such curve, though single readings can be large; an effect the other way counts as inactive or inconclusive.

Key:
[1] = qHTS RealTime-Glo MT Cell Viability Assay in HepG2 cells - 24 hour (AID 1224867); details: RealTime-Glo luminescence; series mostly up to 76.8 µM; further: nearly all actives have a fitted effect of over 50% in size
Method in brief: (§1)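 Cell number in HepG2 cultures estimated from NanoLuc luminescence generated by metabolic reduction of a prosubstrate by living cells. The homogeneous, nonlytic format allowed repeated reads at 0, 8, 16, 24, 32 and 40 h of compound exposure.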

[2] = A CellTox Green Cytotoxicity Assay to monitor cytotoxicity in HEK293 cells - 0 hour (AID 1224869); details: CellTox Green fluorescence; series mostly up to 76.8 µM; further: nearly all actives have a fitted effect of over 50% in size
Method in brief: (§2)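 Cytotoxicity was tracked continuously in HEK293 cells by a DNA-binding dye excluded from viable cells. Compounds were transferred in DMSO 5 h after seeding; fluorescence was recorded at intervals up to 40 h.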

[3] = qHTS RealTime-Glo MT Cell Viability Assay in HepG2 cells - 40 hour (AID 1224870); details: RealTime-Glo luminescence; series mostly up to 76.8 µM; further: nearly all actives have a fitted effect of over 50% in size
Method in brief: (§3)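 HepG2 cells mixed with RealTime-Glo MT reagents (NanoLuc plus cell-permeant prosubstrate) were seeded at 600 cells/well, incubated 5 h at 37 C/5% CO2, then pinned with compounds in DMSO; nonlytic luminescence tracked viability during 40 h treatment.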

[4] = A CellTox Green Cytotoxicity Assay to monitor cytotoxicity in HEK293 cells - 40 hour (AID 1224871); details: CellTox Green fluorescence; series mostly up to 76.8 µM; further: nearly all actives have a fitted effect of over 45% in size
Method in brief: as §2

[5] = qHTS RealTime-Glo MT Cell Viability Assay in HEK293 cells - 16 hour (AID 1224872); details: RealTime-Glo luminescence; series mostly up to 76.8 µM; further: top concentration of the series differs between compounds; nearly all actives have a fitted effect of over 50% in size
Method in brief: (§4)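 Homogeneous bioluminescent viability format in HEK293 cells (600 cells/well). Following 5 h at 37 C/5% CO2, 23 nL compound was pintooled; the signal was measured repeatedly during 40 h incubation.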

[6] = qHTS RealTime-Glo MT Cell Viability Assay in HepG2 cells - 8 hour (AID 1224873); details: RealTime-Glo luminescence; series mostly up to 76.8 µM; further: nearly all actives have a fitted effect of over 55% in size
Method in brief: as §3

[7] = qHTS RealTime-Glo MT Cell Viability Assay in HEK293 cells - 40 hour (AID 1224874); details: RealTime-Glo luminescence; max response: stronger effect = lower value; further: nearly all actives have a fitted effect of over 50% in size
Method in brief: (§5)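 Nonlytic bioluminescent viability monitoring. HEK293 at 600 cells/well with reagent; 5 h settle; compound transfer by pintool; plates held at 37 C and read at set time points.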

[8] = A CellTox Green Cytotoxicity Assay to monitor cytotoxicity in HEK293 cells - 24 hour (AID 1224875); details: CellTox Green fluorescence; series mostly up to 76.8 µM; further: nearly all actives have a fitted effect of over 45% in size
Method in brief: as §2

[9] = A CellTox Green Cytotoxicity Assay to monitor cytotoxicity in HepG2 cells - 16 hour (AID 1224876); details: CellTox Green fluorescence; series mostly up to 76.8 µM; further: nearly all actives have a fitted effect of over 45% in size
Method in brief: (§6)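 Real-time, homogeneous cytotoxicity readout: dead-cell DNA staining by CellTox Green in HepG2 monolayers, fluorescence measured at timed intervals up to 40 h of continuous compound exposure.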

[10] = qHTS RealTime-Glo MT Cell Viability Assay in HepG2 cells - 32 hour (AID 1224877); details: RealTime-Glo luminescence; series mostly up to 76.8 µM; further: nearly all actives have a fitted effect of over 55% in size
Method in brief: as §1

[11] = A CellTox Green Cytotoxicity Assay to monitor cytotoxicity in HepG2 cells - 24 hour (AID 1224878); details: CellTox Green fluorescence; series mostly up to 76.8 µM; further: nearly all actives have a fitted effect of over 45% in size
Method in brief: as §6

[12] = qHTS RealTime-Glo MT Cell Viability Assay in HEK293 cells - 0 hour (AID 1224880); details: RealTime-Glo luminescence; series mostly up to 76.8 µM
Method in brief: as §5

[13] = A CellTox Green Cytotoxicity Assay to monitor cytotoxicity in HEK293 cells - 32 hour (AID 1224881); details: CellTox Green fluorescence; series mostly up to 76.8 µM; further: nearly all actives have a fitted effect of over 40% in size
Method in brief: as §2

[14] = A CellTox Green Cytotoxicity Assay to monitor cytotoxicity in HepG2 cells - 0 hour (AID 1224882); details: CellTox Green fluorescence; series mostly up to 76.8 µM; further: nearly all actives have a fitted effect of over 35% in size
Method in brief: as §6

[15] = A CellTox Green Cytotoxicity Assay to monitor cytotoxicity in HepG2 cells - 32 hour (AID 1224883); details: CellTox Green fluorescence; series mostly up to 76.8 µM; further: nearly all actives have a fitted effect of over 50% in size; further: potency means the concentration at half of the fitted maximal effect
Method in brief: as §6

[16] = A CellTox Green Cytotoxicity Assay to monitor cytotoxicity in HEK293 cells - 8 hour (AID 1224884); details: CellTox Green fluorescence; series mostly up to 76.8 µM; further: nearly all actives have a fitted effect of over 35% in size
Method in brief: as §2

[17] = A CellTox Green Cytotoxicity Assay to monitor cytotoxicity in HepG2 cells - 40 hour (AID 1224879); details: CellTox Green fluorescence; series mostly up to 76.8 µM; further: nearly all actives have a fitted effect of over 40% in size; further: potency means the concentration at half of the fitted maximal effect
Method in brief: as §6

[18] = qHTS RealTime-Glo MT Cell Viability Assay in HEK293 cells - 32 hour (AID 1224868); details: RealTime-Glo luminescence; series mostly up to 76.8 µM
Method in brief: as §4
On the % scale 0 is the no-effect control and ±100 the full control effect.

O=C(O)c1cc(=O)c2c(OCC(O)COc3cccc4oc(C(=O)O)cc(=O)c34)cccc2o1
inactive: outcome [1] | outcome [2] | outcome [3] | Potency [4] | Potency [5] | outcome [6] | max response [7] 0.302% and 1.24% | Potency [8] | Potency [9] | outcome [10] | Potency [11] | Potency [12] | Potency [13] | outcome [14] | Potency [15] | outcome [16]

O=C(O)c1cc(C(=O)O)cc(S(=O)(=O)O)c1
inactive: outcome [1] | outcome [2] | outcome [3] | Potency [4] | Potency [5] | outcome [6] | max response [7] -1.84% and 1.2% | Potency [8] | Potency [9] | outcome [10] | Potency [11] | Potency [17] | Potency [12] | Potency [13] | outcome [14] | Potency [15] | outcome [16]

CC(=O)Nc1ccccc1
inactive: outcome [1] | Potency [18] | outcome [2] | outcome [3] | Potency [4] | Potency [5] | outcome [6] | max response [7] 12.1% and 6.06% | Potency [8] | Potency [9] | outcome [10] | Potency [11] | Potency [17] | Potency [12] | Potency [13] | outcome [14] | Potency [15] | outcome [16]

C#CCN(C)Cc1ccccc1
inactive: outcome [1] | Potency [18] | outcome [2] | outcome [3] | Potency [4] | Potency [5] | outcome [6] | max response [7] -0.876% and -0.317% | Potency [8] | Potency [9] | outcome [10] | Potency [11] | Potency [12] | Potency [13] | outcome [14] | Potency [15] | outcome [16]

CCN(CC)CCCC(C)Nc1ccnc2cc(Cl)ccc12 (stereo not drawn)
inactive: activity change, negative = cytotoxicity [1] 1.52% [at 6.97 µM] and -6.42% [at 15.8 µM] | activity change, negative = cytotoxic [18] -16.4% [at 6.97 µM] | cytotoxicity [2] 0.802% [at 6.97 µM] and -1.16% [at 15.8 µM] | activity change, negative = cytotoxic [3] -2.02% [at 6.97 µM] and -2.98% [at 15.8 µM] | cytotoxicity increase [4] -14.6% [at 6.97 µM] and 9.06% [at 15.8 µM] | activity change, negative = cytotoxicity [5] -11.3% [at 6.97 µM] | viability change, negative = cytotoxic [6] -1.01% [at 6.97 µM] and -3.34% [at 15.8 µM] | max response [7] -13.9% | activity change, negative = cytotoxic [10] 11.1% [at 6.97 µM] and -5.44% [at 15.8 µM] | cytotoxicity [11] -7.44% [at 6.97 µM] | cytotoxicity increase [17] -6.76% [at 6.97 µM] and 37% [at 15.8 µM] | activity change, negative = cytotoxicity [12] -2.92% [at 6.97 µM] and -5.73% [at 15.8 µM] | cytotoxicity [14] -5% [at 6.97 µM] and 4.14% [at 15.8 µM] | cytotoxicity increase [15] -6.83% [at 6.97 µM] | cytotoxicity increase [16] -10.7% [at 6.97 µM] and -2.14% [at 15.8 µM]

O=S1(=O)CC=CC1
inactive: outcome [1] | Potency [18] | outcome [2] | outcome [3] | Potency [4] | Potency [5] | outcome [6] | max response [7] -4.83% and 3.43% | Potency [8] | Potency [9] | outcome [10] | Potency [11] | Potency [17] | Potency [12] | outcome [14] | Potency [15] | outcome [16]

Cc1ccc(N(C)C)cc1
inactive: outcome [1] | Potency [18] | outcome [2] | outcome [3] | Potency [4] | Potency [5] | outcome [6] | max response [7] 0.353% and -2.55% | Potency [8] | Potency [9] | outcome [10] | Potency [11] | Potency [17] | Potency [12] | Potency [13] | outcome [14] | Potency [15] | outcome [16]

Oc1cccc2ccccc12
inactive: outcome [1] | Potency [18] | outcome [2] | outcome [3] | Potency [4] | Potency [5] | outcome [6] | max response [7] -13.2% and -5.72% | Potency [8] | outcome [10] | Potency [11] | Potency [12] | Potency [13] | outcome [14] | Potency [15] | outcome [16]

O=C(O)CCCCCCCCCCC(=O)O
inactive: outcome [1] | Potency [18] | outcome [3] | Potency [4] | Potency [5] | outcome [6] | max response [7] -3.15% and -61.6% | Potency [8] | outcome [10] | Potency [11] | Potency [12] | Potency [13] | outcome [14] | Potency [15] | outcome [16]

CCCCN(CCCC)CCCC
inactive: outcome [1] | Potency [18] | outcome [3] | Potency [4] | Potency [5] | outcome [6] | max response [7] 6% and 4.07% | Potency [8] | Potency [9] | outcome [10] | Potency [11] | Potency [17] | Potency [12] | outcome [14] | Potency [15] | outcome [16]

CCCCC(CC)COC(=O)CCCCC(=O)OCC(CC)CCCC (stereo not drawn)
inactive: outcome [1] | Potency [18] | outcome [2] | outcome [3] | Potency [4] | Potency [5] | outcome [6] | max response [7] -6.84% and 6.57% | Potency [8] | outcome [10] | Potency [11] | Potency [12] | outcome [14] | outcome [16]
inactive and 2.45 µM (active): Potency [17] | Potency [15]

O=C(O)c1cc(O)c(O)c(O)c1
inactive: outcome [1] | Potency [18] | outcome [2] | outcome [3] | Potency [4] | Potency [5] | outcome [6] | max response [7] -26.7% and 2.18% | Potency [8] | Potency [9] | outcome [10] | Potency [11] | Potency [17] | Potency [12] | Potency [13] | outcome [14] | Potency [15] | outcome [16]

CCOC(=O)NNc1nncc2ccccc12
inactive: outcome [1] | Potency [18] | outcome [2] | outcome [3] | Potency [4] | Potency [5] | outcome [6] | max response [7] 3.91% and 1.02% | Potency [8] | outcome [10] | Potency [11] | Potency [17] | Potency [12] | Potency [13] | outcome [14] | Potency [15] | outcome [16]

O=C(O)CC(C(=O)O)C(CC(=O)O)C(=O)O (stereo not drawn)
inactive: outcome [1] | Potency [18] | outcome [2] | outcome [3] | Potency [4] | Potency [5] | outcome [6] | max response [7] -2.07% and -0.191% | Potency [8] | outcome [10] | Potency [11] | Potency [17] | Potency [12] | Potency [13] | outcome [14] | Potency [15] | outcome [16]
